C diff growth – C. difficile growth inhibition | growth activity, negative = inhibition, % at 16 µg/mL (by protocol) | actives 0.25% (n = 86,000) | Clostridium difficile clinical isolate growth, OD600, 24 h; active compounds read low;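 active means mean growth activity at or below -80% and every replicate also at or below -80%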
Tcruzi prolif – blocks T. cruzi growth in NIH3T3 culture; AID 624255; inhibition, % at 8.34 µM; T. cruzi beta-gal in NIH3T3, GalScreen luminescence, 90 h; actives 5.9% (n = 77,000);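 active means mean inhibition above about 93%, with at least 55% of replicates each passing it, limit read from the data, passing the limit was not always enough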
Pf Dd2 growth – P. falciparum Dd2 growth inhibition; SYBR Green, 72 h; active compounds read low; activity change, % at 10 µM; actives 2.3% (n = 94,000); in the data active means activity change below about -80%
Each line names hits and unclear results; the compound was inactive in the other large screens. Rows were chosen to be rich in hits. Some 6.7% of all compounds tested hit in one or more screens of this group.

O=C(c1ccccn1)N1C[C@@H]2[C@H](c3ccccc31)[C@H](CO)N2C(=O)C1CC1	none
N#C[C@H]1[C@@H](c2ccc(C3=CCCCC3)cc2)[C@@H](CO)N1C(=O)Nc1ccccc1F	none
O=C(Cc1ccccn1)N1CC2(C1)[C@H](c1ccccc1)[C@@H](CO)N2C(=O)c1ccncc1	none (no result: Tcruzi prolif)
C[C@H]1CN([C@@H](C)CO)S(=O)(=O)c2ccc(C3=CCCCC3)cc2O[C@@H]1CN(C)C(=O)c1ccccc1	none
COc1ccc(NC(=O)Nc2ccc3c(c2)C(=O)N([C@H](C)CO)C[C@H](C)[C@H](CN(C)S(=O)(=O)c2ccc(C)cc2)OCCCC[C@@H](C)O3)cc1	Pf Dd2 growth -88 (no result: C diff growth)
Cc1ccc(S(=O)(=O)NCC[C@@H]2CC[C@@H](NC(=O)NC(C)C)[C@@H](CO)O2)cc1	none
C[C@H](CO)N1C[C@H](C)[C@@H](CN(C)C(=O)Nc2ccc(C(F)(F)F)cc2)OCCCC[C@H](C)Oc2ccc(NS(=O)(=O)c3ccc(F)cc3)cc2C1=O	none
CN1C[C@H](O)COC[C@H]2O[C@@H](CC(=O)N3CCN(c4ccccc4)CC3)CC[C@@H]21	none
COc1ccccc1-c1cccc(-c2nc(C(=O)Nc3nccs3)cc3c2[C@H](CCO)N(C(C)=O)C3)c1	Pf Dd2 growth -95 (no result: Tcruzi prolif)
C[C@H](CO)N1C[C@H](C)[C@@H](CN(C)Cc2ccccc2)Oc2cc(-c3ccccc3)ccc2S1(=O)=O	none
CC(C)C#Cc1cnc2c(c1)C(=O)N([C@H](C)CO)C[C@@H](C)[C@@H](CN(C)C(=O)CCN1CCCCC1)O2	none (no result: Pf Dd2 growth)
CC(C)CC#Cc1cnc2c(c1)C(=O)N([C@@H](C)CO)C[C@@H](C)[C@H](CN(C)Cc1ccc3c(c1)OCO3)O2	none
Cc1ccc(S(=O)(=O)N(C)C[C@@H]2OCCCC[C@H](C)Oc3ccc(NS(=O)(=O)c4ccc(Cl)cc4)cc3C(=O)N([C@H](C)CO)C[C@@H]2C)cc1	Tcruzi prolif 108
Cc1ccc(S(=O)(=O)N(C)C[C@H]2OCCCC[C@H](C)Oc3ccc(NS(=O)(=O)c4ccc(F)cc4)cc3C(=O)N([C@@H](C)CO)C[C@H]2C)cc1	Tcruzi prolif 115, Pf Dd2 growth -82
Cc1ccc(S(=O)(=O)Nc2ccc3c(c2)C(=O)N([C@H](C)CO)C[C@@H](C)[C@H](CN(C)C(=O)Nc2cccc4ccccc24)OCCCC[C@@H](C)O3)cc1	none
N#C[C@H]1[C@H](c2ccc(C#Cc3ccc(F)cc3)cc2)[C@H](CO)N1C(=O)Nc1ccc(F)cc1	none
C[C@@H]1CN([C@H](C)CO)S(=O)(=O)c2ccc(C#Cc3ccccc3)cc2O[C@@H]1CN(C)C	none
C[C@@H](NC(=O)[C@@H]1[C@@H](CO)[C@@H]2Cn3c(ccc(-c4ccccc4)c3=O)[C@H]1N2C)c1ccccc1	none
C[C@@H]1CN([C@@H](C)CO)C(=O)c2cccc(NC(=O)Nc3ccc4c(c3)OCO4)c2O[C@@H]1CN(C)C(=O)Nc1ccc2c(c1)OCO2	Pf Dd2 growth -90
CCC(=O)N1[C@@H](CO)[C@@H](c2ccc(-c3cccc(F)c3)cc2)[C@@H]1CN(C)C(C)=O	none
CC(C)NC(=O)Nc1ccc2c(c1)C(=O)N([C@H](C)CO)C[C@H](C)[C@H](CN(C)C(=O)c1ccncc1)OCCCC[C@H](C)O2	none
CCCN(C)C[C@@H]1Oc2cc(C#Cc3cccnc3)ccc2S(=O)(=O)N([C@@H](C)CO)C[C@@H]1C	Pf Dd2 growth -85.7
C[C@@H]1CN([C@@H](C)CO)S(=O)(=O)c2ccc(-c3ccc(F)cc3)cc2O[C@@H]1CN(C)C(=O)c1ccccc1F	none
C[C@H](CO)N1C[C@H](C)[C@H](CN(C)Cc2ccc(Oc3ccccc3)cc2)Oc2ccc(NC(=O)Nc3ccc(F)cc3)cc2CC1=O	none
C[C@H]1CN([C@@H](C)CO)C(=O)c2c(c3ccccc3n2C)-c2ccccc2CO[C@@H]1CN(C)S(=O)(=O)c1cccs1	Pf Dd2 growth -85.6
C[C@H](CO)N1C[C@H](C)[C@H](CN(C)C(=O)c2cc(Cl)cc(Cl)c2)OCc2ccccc2-c2c(n(C)c3ccccc23)C1=O	Pf Dd2 growth -86.7 (no result: Tcruzi prolif)
C[C@@H]1CN([C@H](C)CO)S(=O)(=O)c2ccc(/C=C/c3ccccc3)cc2O[C@H]1CN(C)C(=O)Nc1cc(F)ccc1F	Pf Dd2 growth -84 (no result: Tcruzi prolif)
C[C@@H]1CN([C@@H](C)CO)C(=O)c2cccc(NC(=O)CCCCCC(=O)Nc3ccccc3N)c2O[C@H]1CN(C)CC1CC1	Pf Dd2 growth -84.7 (no result: Tcruzi prolif)
C[C@H]1CN([C@@H](C)CO)C(=O)c2cc(C#Cc3ccccc3)cnc2O[C@@H]1CN(C)C(=O)C1CC1	none
COc1ccc(CN(C)C[C@H]2OCc3cn(nn3)CCCC(=O)N([C@H](C)CO)C[C@@H]2C)cc1	none
CC(C)C#Cc1ccc2c(c1)O[C@@H](CN(C)C(=O)C1CCCCC1)[C@H](C)CN([C@@H](C)CO)S2(=O)=O	Pf Dd2 growth -82
C[C@@H]1CN([C@H](C)CO)C(=O)c2cc(NC(=O)Nc3ccc4c(c3)OCO4)ccc2O[C@@H](C)CCCCO[C@@H]1CN(C)S(=O)(=O)c1cn(C)cn1	none
N#C[C@H]1[C@H](c2ccc(C#Cc3ccccc3F)cc2)[C@@H](CO)N1C(=O)C1CCOCC1	none
CCCC(=O)N1CC2(CN(C(=O)Nc3cccc(F)c3)C2)c2c(n(C)c3cc(OC)ccc23)[C@H]1CO	Pf Dd2 growth -82 (no result: Tcruzi prolif)
C[C@H]1CN([C@@H](C)CO)C(=O)Cc2cc(NS(=O)(=O)c3ccc(F)cc3)ccc2O[C@H]1CN(C)CC1CC1	none (no result: Tcruzi prolif)
CC(=O)N(C)C[C@H]1Oc2ncc(-c3ccc(C#N)cc3)cc2C(=O)N([C@H](C)CO)C[C@@H]1C	none
COc1ccc2c3c(n(C)c2c1)[C@@H](CO)N(C(=O)C1CC1)CC31CCN(C(=O)CN(C)C)CC1	Pf Dd2 growth -84 (no result: Tcruzi prolif)
CC(C)CC#Cc1ccc([C@@H]2[C@H]3CN(C(=O)Cc4ccccc4)CC(=O)N3[C@H]2CO)cc1	none (no result: Tcruzi prolif)
C[C@H]1CN([C@@H](C)CO)C(=O)c2cc(C#CCC3CCCC3)cnc2O[C@@H]1CN(C)S(=O)(=O)c1cccs1	none (no result: Tcruzi prolif)
CS(=O)(=O)Nc1ccc2c(c1)[C@H]1C[C@@H](CC(=O)N3CCCCC3)O[C@H](CO)[C@H]1O2	none
C[C@@H]1CCCCO[C@H](CN(C)C(=O)Nc2ccc(F)cc2)[C@H](C)CN([C@@H](C)CO)C(=O)c2cc(NS(=O)(=O)c3cccs3)ccc2O1	Pf Dd2 growth -85
CCCN1[C@@H]2c3ccc(-c4ccccc4)c(=O)n3C[C@@H]2[C@@H](CO)[C@@H]1C(=O)NCCc1cn(C)cn1	none
COc1ccc2c3c([nH]c2c1)[C@H](CO)N(C(=O)CN(C)C)CC31CCN(CC2CCCCC2)CC1	Pf Dd2 growth -89.0 (no result: Tcruzi prolif)
C/C=C/c1ccc([C@H]2[C@H](CO)N(c3nc(CC)cs3)[C@H]2CNC(C)C)cc1	Pf Dd2 growth -81
Cc1ccc(S(=O)(=O)N(C)C[C@@H]2OCCCC[C@H](C)Oc3ccc(NS(=O)(=O)c4ccc(F)cc4)cc3C(=O)N([C@@H](C)CO)C[C@@H]2C)cc1	none
COc1ccc(NC(=O)Nc2ccc3c(c2)C(=O)N([C@H](C)CO)C[C@@H](C)[C@@H](CN(C)S(=O)(=O)c2ccc(F)cc2)O3)cc1	none
